HP1b binding inh: HTS for Inhibitors of HP1-beta Chromodomain Interactions with Methylated Histone Tails; Chromobox protein homolog 1 (Homo sapiens), P83916; AlphaScreen HP1-beta / biotin-H3K9me3 peptide binding; Potency, µM (titrated, usually from 114 µM), without a hit: top-dose activity change, negative = inhibition, usual class: inhibitors; 390,000 compounds, 0.56% hits; AID 540317, 2011; note: nearly all actives have a fitted effect of over 70% in size
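Compound inhibition of the preformed complex between 50 nM HP1-beta and 50 nM biotinylated H3K9me3 peptide was read by AlphaScreen. Buffer was PBS pH 7.4 with 0.01% Tween-20. Incubations ran 30 min at room temperature, with 10 ug/mL donor/acceptor beads.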
G9a block: qHTS Assay for Inhibitors of Histone Lysine Methyltransferase G9a | Histone-lysine N-methyltransferase EHMT2 (Homo sapiens), Q96KQ7 | G9a H3K9 monomethylation, AlphaScreen, 2 h | Potency, µM (doses to about 102 µM), for inactives: top-dose activity, negative = inhibition, most hits filed as inhibitors | 350,000 compounds, 8.8% hits; note: % is set by controls: 0 for no effect and ±100 for the full control effect; nearly all actives have a fitted effect of over 75% in size
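Enzyme 20 nM + cpd, 15 min RT; add b-H3K9 pep 500 nM / SAM 20 uM; 2 h RT; anti-H3K9me1 Ab 0.5 ug/mL + SA donor / anti-rabbit acceptor beads 20 ug/mL each, 10 min; AlphaScreen read.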
JMJD2A Tudor: qHTS Assay for Inhibitors of JMJD2A-Tudor Domain; Potency, µM (series often up to 114 µM), for the others: top-dose activity change, negative = inhibition, usual class: inhibitors; 390,000 compounds, 4.4% hits; Lysine-specific demethylase 4A (Homo sapiens), O75164; AlphaScreen JMJD2A-Tudor / H3K4me3 peptide binding; note: % is set by controls: 0 for no effect and ±100 for the full control effect; nearly all actives have a fitted effect of over 50% in size
Target sequence (O75164 whole entry, looked up, the tested form may be a part): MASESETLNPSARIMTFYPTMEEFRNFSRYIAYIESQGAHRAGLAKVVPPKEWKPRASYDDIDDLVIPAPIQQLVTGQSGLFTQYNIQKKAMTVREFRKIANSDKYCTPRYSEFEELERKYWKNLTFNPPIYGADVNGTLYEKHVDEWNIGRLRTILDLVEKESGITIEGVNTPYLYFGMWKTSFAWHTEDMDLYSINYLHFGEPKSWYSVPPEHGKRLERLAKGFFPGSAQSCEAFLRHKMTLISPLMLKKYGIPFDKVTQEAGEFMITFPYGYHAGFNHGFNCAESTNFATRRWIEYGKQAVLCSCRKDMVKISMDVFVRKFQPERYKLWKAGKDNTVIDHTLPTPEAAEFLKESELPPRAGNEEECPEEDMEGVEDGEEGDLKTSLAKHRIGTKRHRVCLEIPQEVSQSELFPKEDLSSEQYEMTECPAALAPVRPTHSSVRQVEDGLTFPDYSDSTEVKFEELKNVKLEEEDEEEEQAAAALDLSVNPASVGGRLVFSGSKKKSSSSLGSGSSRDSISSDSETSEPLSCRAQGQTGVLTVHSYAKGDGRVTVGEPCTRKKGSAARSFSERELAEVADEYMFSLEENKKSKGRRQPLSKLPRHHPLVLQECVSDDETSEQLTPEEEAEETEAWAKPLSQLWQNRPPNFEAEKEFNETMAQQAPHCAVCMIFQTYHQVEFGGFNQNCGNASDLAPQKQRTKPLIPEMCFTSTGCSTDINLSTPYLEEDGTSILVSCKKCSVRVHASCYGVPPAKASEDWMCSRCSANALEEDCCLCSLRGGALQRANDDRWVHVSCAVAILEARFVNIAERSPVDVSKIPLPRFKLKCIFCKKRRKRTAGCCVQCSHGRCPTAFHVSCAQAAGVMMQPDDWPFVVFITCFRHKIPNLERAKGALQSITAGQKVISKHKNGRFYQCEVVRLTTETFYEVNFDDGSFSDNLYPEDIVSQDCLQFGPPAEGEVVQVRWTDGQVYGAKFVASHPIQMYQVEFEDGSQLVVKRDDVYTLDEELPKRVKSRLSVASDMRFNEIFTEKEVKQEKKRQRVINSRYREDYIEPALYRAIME
BAZ2B block: qHTS Assay for Inhibitors of BAZ2B; Bromodomain adjacent to zinc finger domain protein 2B (Homo sapiens), Q9UIF8; AlphaScreen BAZ2B-H3K14Ac peptide displacement; Potency, µM (titrated, usually from 114 µM), for the others: at the highest dose activity change, negative = inhibition, hits mostly inhibitors; 360,000 compounds, 4.4% hits; note: % is set by controls: 0 for no effect and ±100 for the full control effect; nearly all actives have a fitted effect of over 60% in size
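Compounds, titrated to a top concentration of 110 uM, were incubated 30 min at room temperature with preformed BAZ2B/acetyl-K14 H3 peptide complex (50 nM each). Proximity signal was measured by AlphaScreen after 20 min with beads.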
TDP1 block: qHTS Assay for Inhibitors of Tyrosyl-DNA Phosphodiesterase (TDP1); Tyrosyl-DNA phosphodiesterase 1 (Homo sapiens), Q9NUW8; recombinant TDP1, AlphaScreen DNA substrate cleavage; Potency, µM (series often up to 130 µM), inactives show at the top dose activity change, negative = inhibition, usual class: inhibitors; 350,000 compounds, 0.28% hits; note: % is set by controls: 0 for no effect and ±100 for the full control effect; nearly all actives have a fitted effect of over 40% in size
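Here, a 5' biotin and 3' phosphotyrosine-FITC DNA oligonucleotide reports Tdp1 activity: intact substrate bridges AlphaScreen beads, while cleavage leaves a 3' phosphate and drops signal. All incubations at room temperature.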
Sfp inh: qHTS Assay for Inhibitors of Bacillus subtilis Sfp phosphopantetheinyl transferase (PPTase). 4'-phosphopantetheinyl transferase ffp (Bacillus subtilis), Q9F4F7. Biochemical Sfp PPTase activity, qHTS. Potency, µM, without a hit: largest response in the series, negative = inhibition, most hits filed as inhibitors. 310,000 compounds, 3.5% hits. AID 1490, 2009;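 note: the enzyme is Sfp with the accession as filed and its product quenches rhodamine fluorescence; 0% = enzyme reaction without inhibitor and -100% = no enzyme wells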
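With Hepes-Na pH 7.6 buffer containing 10 mM MgCl2, Sfp (15 nM) modified BHQ-2-YbbR (12.5 uM) using rhodamine-CoA (5 uM). Two reads 30 minutes apart at 525/598 nm yielded each well's rate.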
* hit, by the source's call; ? = inconclusive; · = not tested or not shown; [ ] = another dose, or the depositor's remark. Only some compounds are listed: those with a hit (about 12% of all), similar ones and a draw of the others. Calls come from the whole dose curve; as a rule, active = well fitted curve in the direction sought with a large enough effect; inconclusive = small, poorly fitted or top-dose-only effect, or another doubt; inactive = no such curve, though single readings can be large; an effect the other way counts as inactive or inconclusive. Potency is the fitted concentration of half-maximal effect.

SMILES | HP1b binding inh | G9a block | JMJD2A Tudor | BAZ2B block | TDP1 block | Sfp inh
Cc1ccc([N+](=O)[O-])cc1-c1[nH]c(-c2ccc(O)c(O)c2)nc1-c1ccccc1 | -43.0% | ? | 39.8µM* | 28.2µM* | 11.8% | 2.2%
Oc1ccc(Nc2nc(-c3cccnc3)cs2)cc1 | -14.8% | 39.8µM* | ? | ? | · | -16.2%
Cc1cccc(CCNC(=O)C2CCCN(S(=O)(=O)c3ccc4c(c3)oc(=O)n4C)C2)c1 (stereo unspecified) | 28.1% | 7.0%[59 µM] | -16.6% | -3.8% | 1.3% | ·
CC(C)Cn1c(-c2ccccc2F)n[nH]c1=S | -13.5% | 1.41µM* | 3.98µM* | 15.6% | · | ?
O=C(c1cccc(F)c1)N1CCC2(CC1)CN(C(c1ccccc1)c1ccccc1)C2 | · | 5.6%[12.7 µM] | · | · | · | -17.8%
COc1cc(CCC(=O)OCC(=O)NCCc2ccc(S(N)(=O)=O)cc2)cc(OC)c1OC | 20.4% | · | -8.2% | · | -1.5% | ·
O=C(O)c1ccc(Nc2nc(-c3cccnc3)cs2)cc1 | 10.5% | ? | -6.8% | 0.8% | · | 89.1µM*
CC[N+](CC)(CC#Cc1ccccc1)CC(=O)c1ccc(Cl)cc1 | 10.7% | 7.08µM* | -23.2% | -7.2% | 5.4% | 1.1%
Cc1ccc(Cl)cc1NC(=O)Cn1c(=O)n(CCC(=O)NCc2ccc3c(c2)OCO3)c(=O)c2sccc21 | 12.5% | ? | -14.7% | ? | 2.7% | ·
O=C1CCC(C(=O)OCc2cc(Cl)ccc2OC(F)F)N1 (stereo unspecified) | -12.7% | -14.9%[59 µM] | 39.8µM* | 8.2% | 0.0% | 5.7%
COc1ccccc1N1CCN(C2CCN(S(=O)(=O)c3ccc(C)cc3)CC2)CC1 | -2.0% | 15.9%[59 µM] | -14.1% | -29.7% | · | 3.0%
O=Cc1nc(-c2ccc(Cl)cc2)n2ccccc12 | 45.6% | 4.2% | ? | 4.4% | -2.6% | 7.4%
Nc1nc(N)c2[nH]cnc2n1 | 70.8% | · | -7.5% | · | · | ·
COc1ccc(N/N=C(/C(C)=O)N2CCCc3ccccc32)cc1 | ? | · | 35.5µM* | ? | 8.2% | -23.1%
CCn1c(C)[n+](Cc2ccccc2)c2ccc(C(=O)OC)cc21 | -2.5% | 31.6µM* | -3.1% | · | 4.6% | -8.2%
O=C(c1cc2ccccc2o1)N1CCN(S(=O)(=O)c2ccc(F)c(F)c2F)CC1 | 34.4% | 6.5%[12.7 µM] | -18.1% | -4.5% | -1.6% | ·
CCOC(=O)c1c(CN2CCOCC2)n(C)c2cc(Br)c(O)c(CN(C)C)c12 | -6.0% | 11.2µM* | -14.9% | ? | -3.3% | -3.8%
O=C(COC(=O)c1ccc(Cl)nc1)Nc1ccc2c(c1)OCCO2 | 20.2% | 18.4%[12.7 µM] | -13.4% | -1.8% | 0.7% | ·
COc1ccccc1CN1C[C@@H]2C[C@@H](C3=Cc4cc(Cl)ccc4OC3)N3CCC[C@@]23C1=O | 1.2% | ? | ? | ? | · | -17.4%
C=C(C)C(=O)OCCCCCC | · | · | · | · | 5.9% | ·
COc1ccc(N2CCN(c3ccc(C(=O)O)cc3[N+](=O)[O-])CC2)cc1 | 49.3% | 40.9%[0.501 µM] | -33.3% | ? | · | -4.6%
CN1c2cccc3cccc(c23)N(C)C1(C)C | ? | -40.8%[0.0925 µM] | ? | 50.1µM* | 11.9% | -23.2%
C#CCOCCOCCOCCNc1nc(N2CCN(C(=O)Cn3cc(CC(C)O)nn3)CC2)nc(N2CCN(C(=O)[C@H]([C@@H](C)CC)n3cc(CCCN=C(N)N)nn3)CC2)n1 (stereo partly specified) | 30.6% | 50.1µM* | -7.6% | ? | 5.3% | 12.0%
O=S(=O)(c1ccc(Br)cc1Cl)N1CCCN(c2ccc(C(F)(F)F)cn2)CC1 | 68.9% | · | 19.4% | · | -4.1% | ·
O=S(=O)(c1ccccc1)N1CCN(C2CCN(Cc3ccccc3)CC2)CC1 | 1.1% | -1.3% | -5.5% | 0.9% | 5.8% | 7.5%
